14 compounds from PubChem BioAssay (NCI) can be followed below.

SMILES strings stand for the structures. The panel holds about 83,000 compounds, 20% with a hit somewhere; the sample as a whole holds those more often.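 48-hour exposure, single concentration, 96-well plates; percent growth endpoint where 0 means no net growth. Active: below 10.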 Unmarked numbers belong to inactive results. Active and inactive are the calls of the source.

Test systems include HCT-15 colon; HT29 colon; SNB-75 CNS; SNB-19 CNS; U251 CNS; PC-3 prostate; SK-MEL-5 melanoma; UACC-62 melanoma; LOX IMVI melanoma; SK-MEL-28 melanoma.
Holding throughout (test): NCI-60 one-dose screen, 48 h (100 = growth as untreated, 0 = no growth, -100 = all killed)
What all share (conditions): 10 µM unless noted

As to `COc1ccc2c(c1)N(Cc1ccc(Cl)cc1)CCC2N1CCCC1=O` (stereo not given), the growth was 33.5% in the assay with HCT-15 colon; 45.5% with HT29 colon; 27.1% with SNB-75 CNS; 54.7% with SNB-19 CNS; 39.1% in the assay on U251 CNS; 24% with PC-3 prostate. For the same compound, the growth in the assay with SK-MEL-5 melanoma is 24.7%; in the assay on UACC-62 melanoma, 42.1%; in the assay on LOX IMVI melanoma it was 30.3%; in the assay on SK-MEL-28 melanoma it was 63.5%.
Take `Cc1ccc([C@H]2c3[nH]c4ccccc4c3C[C@H]3C(=O)N(CCCCCCC(=O)NO)CC(=O)N23)cc1`: the growth is 102% with HCT-15 colon; 37.2% in the assay with HT29 colon; -7.38% (active) with SNB-75 CNS; 52.5% in the assay on SNB-19 CNS; 50.7% in the assay with U251 CNS; 44.3% in the assay on PC-3 prostate. The growth with SK-MEL-5 melanoma was 37.4%; in the assay on UACC-62 melanoma it was 24.1%; in the assay on LOX IMVI melanoma, -37.2% (active); with SK-MEL-28 melanoma, 37.5%.
For the compound `COc1ccc(Oc2nc(Nc3ccc(N4CCOCC4)cc3)ncc2NC(=O)Nc2cccc(OC)c2)cc1`, the growth was 84% with HCT-15 colon; 54.2% with HT29 colon; 80.1% in the assay with SNB-75 CNS; 72% with SNB-19 CNS; 48.8% in the assay with U251 CNS; 48.4% in the assay with PC-3 prostate. Also, the growth in the assay with SK-MEL-5 melanoma is 22.5%; in the assay on UACC-62 melanoma it was 46.8%; with LOX IMVI melanoma, 76.7%; with SK-MEL-28 melanoma, 61.4%.
With `O=C(O)c1cc2cc(OCc3ccccc3)ccc2[nH]1`, the growth in the assay on HCT-15 colon is 92.3%; in the assay on HT29 colon, 114%; with SNB-75 CNS, 87.8%; with SNB-19 CNS it was 86.4%; with U251 CNS it was 105%; with PC-3 prostate, 102%. Moreover, the growth in the assay with SK-MEL-5 melanoma is 84.1%; in the assay on UACC-62 melanoma, 79.3%; with LOX IMVI melanoma, 96.7%; with SK-MEL-28 melanoma, 48%.
Regarding `O=C(NNC(=O)c1cccc(Cl)c1)c1ccccc1`, the growth is 114% in the assay with HCT-15 colon; 104% in the assay on HT29 colon; 99.4% in the assay on SNB-75 CNS; 119% with SNB-19 CNS; 100% in the assay on U251 CNS; 91.1% in the assay on PC-3 prostate. Further, the growth in the assay with SK-MEL-5 melanoma was 101%; with UACC-62 melanoma, 123%; with LOX IMVI melanoma it was 105%; in the assay with SK-MEL-28 melanoma, 119%.
In the case of `O=C(CCl)Nc1ccc2c(c1)C(=O)c1ccccc1C2=O`, the growth with HCT-15 colon is -38.8% (active); in the assay with HT29 colon it was -63.6% (active); in the assay with SNB-75 CNS it was 41.7%; with SNB-19 CNS, 36.9%; in the assay with U251 CNS, -56.3% (active); with PC-3 prostate it was -12.6% (active). Besides, the growth with SK-MEL-5 melanoma is -82.8% (active); in the assay on UACC-62 melanoma it was -54.9% (active); with LOX IMVI melanoma it was -81% (active); with SK-MEL-28 melanoma, 35.4%.
With `c1cc(C2CCCCC2)ccc1-c1cnc2nonc2n1`, the growth in the assay with HCT-15 colon is 9.57% (active); in the assay on HT29 colon, 3.11% (active); with SNB-75 CNS, 26.6%; with SNB-19 CNS it was 37.2%; with U251 CNS it was 21.6%; in the assay on PC-3 prostate it was 23.9%. In addition, the growth in the assay on SK-MEL-5 melanoma was 22.6%; in the assay with UACC-62 melanoma it was 8.73% (active); in the assay on LOX IMVI melanoma, 2.13% (active); with SK-MEL-28 melanoma it was 65.5%.
Turning to `COC1(OC)C2(Cl)CCC1(Cl)C(Cl)=C2Cl`, the growth in the assay with HCT-15 colon is 95%; with HT29 colon, 101%; in the assay with SNB-75 CNS, 95.6%; with SNB-19 CNS, 105%; with U251 CNS it was 97.8%; with PC-3 prostate it was 100%. In addition, the growth is 102% in the assay on SK-MEL-5 melanoma, 101% with UACC-62 melanoma, 94.2% in the assay with LOX IMVI melanoma and 107% in the assay with SK-MEL-28 melanoma.
Consider `CCN(CC)CCNC(=O)n1cc(-c2ccncc2)c(-c2ccc(Cl)c(OC)c2)n1`, for which the growth in the assay with HCT-15 colon is 96.1%; with HT29 colon, 59.4%; in the assay with SNB-75 CNS, 64.7%; in the assay on SNB-19 CNS, 93%; with U251 CNS, 90.3%; with PC-3 prostate, 88.2%. The growth is 94.1% in the assay on SK-MEL-5 melanoma, 72.5% in the assay on UACC-62 melanoma, 92.3% in the assay on LOX IMVI melanoma and 90.2% in the assay with SK-MEL-28 melanoma.
Regarding `O=C1OCC2=C1C(c1ccccc1)c1cc3c(cc1N2CCO)OCO3` (stereo not given), the growth was 24% in the assay on HCT-15 colon; 12.5% in the assay on HT29 colon; 31.4% in the assay with SNB-75 CNS; 36% with SNB-19 CNS; 20.3% with U251 CNS; 24.5% in the assay on PC-3 prostate. The growth with SK-MEL-5 melanoma is -12.3% (active); in the assay with UACC-62 melanoma, 28.9%; in the assay with LOX IMVI melanoma, 37%; in the assay on SK-MEL-28 melanoma it was 50.5%.
Take `CCCCCCCC/C=C/CCCCCCCC1=NC(C)(C)CN1C(C)C`: the growth with HCT-15 colon was -45.1% (active); with HT29 colon it was -51.3% (active); in the assay with SNB-75 CNS it was 25.5%; in the assay with SNB-19 CNS, 46.4%; in the assay on U251 CNS, -76.1% (active); with PC-3 prostate, -74.4% (active). The growth in the assay on SK-MEL-5 melanoma is -86.3% (active); in the assay with UACC-62 melanoma, -60.5% (active); in the assay on LOX IMVI melanoma it was -81.2% (active); with SK-MEL-28 melanoma, -82.8% (active).
Take `CCNCCCn1c2c(c3ccc(Cl)cc3c1=O)C(=O)c1cc(OC)cnc1-2`: the growth in the assay with HCT-15 colon is -58.2% (active); in the assay with HT29 colon, -76.3% (active); in the assay on SNB-75 CNS, 19.4%; in the assay on SNB-19 CNS, 28.8%; in the assay on U251 CNS it was -93.8% (active); with PC-3 prostate, 40%. Also, the growth is 18.3% in the assay with SK-MEL-5 melanoma, 14.4% in the assay on UACC-62 melanoma, -71.1% (active) in the assay on LOX IMVI melanoma and 70.5% with SK-MEL-28 melanoma.
As to `COc1ccc(-c2nc(SCCC(C)C)nc(Nc3ccc(C(=O)O)cc3)c2C#N)cc1`, the growth was 60.6% in the assay on HCT-15 colon; 84% in the assay on HT29 colon; 92.2% in the assay on SNB-75 CNS; 88.8% in the assay on SNB-19 CNS; 81.5% in the assay on U251 CNS; 58.4% in the assay on PC-3 prostate. In addition, the growth with SK-MEL-5 melanoma is 73.9%; with UACC-62 melanoma, 86.8%; in the assay with LOX IMVI melanoma, 82.6%; with SK-MEL-28 melanoma, 89.7%.
Turning to `Cc1ccccc1Nc1n[nH]c(Cc2ccccc2)n1`, the growth is 108% in the assay on HCT-15 colon; 79.1% in the assay on HT29 colon; 93.9% in the assay on SNB-75 CNS; 97.6% in the assay on SNB-19 CNS; 94.3% in the assay on U251 CNS; 86.5% with PC-3 prostate. Also, the growth is 93.9% with SK-MEL-5 melanoma, 98.4% in the assay on UACC-62 melanoma, 95.5% in the assay on LOX IMVI melanoma and 113% with SK-MEL-28 melanoma.
